PubChem BioAssay AID641 (Vanderbilt High Throughput Screening Facility, 2007)
About 3,400 (5.9%) of roughly 58,000 compounds were called active. Many of the other results were omitted from the sample, so actives are more common in it than they were. Unmarked numbers belong to inactive results.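 How the source made its calls: active means luminescence count or its row- and column-corrected plate score outside the 99.7% band of the plate's sample wells, on either side; inactive means the rest.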

Target: D(1A) dopamine receptor (Homo sapiens) (UniProt P21728)
Sequence (P21728 whole entry, looked up): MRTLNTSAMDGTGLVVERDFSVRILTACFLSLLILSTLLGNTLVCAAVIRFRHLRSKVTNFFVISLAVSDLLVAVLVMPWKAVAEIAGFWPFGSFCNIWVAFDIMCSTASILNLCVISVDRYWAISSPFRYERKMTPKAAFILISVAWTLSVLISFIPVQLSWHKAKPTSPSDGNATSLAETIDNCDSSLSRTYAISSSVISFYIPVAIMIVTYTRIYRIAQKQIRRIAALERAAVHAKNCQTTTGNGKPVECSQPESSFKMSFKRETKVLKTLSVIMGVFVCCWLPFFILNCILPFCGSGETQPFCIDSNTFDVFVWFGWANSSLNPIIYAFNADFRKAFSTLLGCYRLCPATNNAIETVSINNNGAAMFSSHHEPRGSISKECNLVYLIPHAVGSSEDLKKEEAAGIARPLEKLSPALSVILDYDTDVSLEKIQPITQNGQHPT
Experiment: D1 CRE-luciferase signal change, two-sided – cell-based, HEK293 D1, dopamine EC30, D1 allosteric modulator project, primary screen (AID 641)
Conditions: dopamine EC30 potentiation, at 10 µM, actives deviate in either direction

SMILES | B-score
COc1cc(NC(=O)N2CCOCC2)cc(OC)c1 | 4.92 (active)
CCOC(=O)N1CCN(Cc2nc3c(c(=O)n(C)c(=O)n3C)n2Cc2ccccc2)CC1 | -0.0843
CCn1nc(NC(=O)c2ccco2)c2cc3ccc(C)cc3nc21 | 0.36
N#C/C(=C1\CCCN1)c1nc(-c2ccccc2)cs1 | -1.24
Cc1sc2c(c1C)c(=O)n(-c1ccccc1)c1nncn21 | 0.694
CCCc1nc(N2CCN(C)CC2)c2sc(=S)n(-c3ccccc3)c2n1 | 0.374
COc1ccc(S(=O)(=O)N(CCCN2CCCC2=O)Cc2cc3c(C)ccc(C)c3[nH]c2=O)cc1 | 0.354
COc1ccc(C2/C(=C(/O)c3ccccc3)C(=O)C(=O)N2c2ncccn2)cc1OC (configuration not stated) | -0.0203
O=C(C1CCN(CC2CCCCC2)CC1)N1CCCC1 | 0.0452
COC(=O)c1c(NC(=O)CSc2nc3c(c(=O)n(C)c(=O)n3C)n2C(C)C)sc(C)c1C | 3.35
COc1ccc(CCNC(=O)C2CCN(c3nn4c(=O)cc(C)nc4s3)CC2)cc1OC | -0.543
CN(C)c1nc(N)nc(CSc2nnnn2-c2cccc3ccccc23)n1 | 7.63 (active)
CCOC(=O)c1c(NC(=O)CSc2nnc(Cc3csc(N)n3)n2C)sc(C)c1C | 4.94 (active)
CCOc1ccc(C(=O)Nc2cc(OC)ccc2OC)cc1 | 0.0877
Cc1c(-c2nn(C)c(=O)c3ccccc23)oc2ccc(F)cc2c1=O | 1.77
Cc1occc1C(=O)N1CCCc2ccccc21 | 0.259
CCOC(=O)C1CCCN(C(=O)c2sc3nc(C)nc(N4CCOCC4)c3c2C)C1 (configuration not stated) | -3.4 (active)
C=CCNc1nc(C)nc(OC)n1 | 0.422
Clc1ccc(Cn2ncc3c(NCc4cccnc4)ncnc32)cc1 | -2.9 (active)
CC1(C)CC(=O)C=C(NC2CC(C)(C)NC(C)(C)C2)C1 | -0.998
CCOC(=O)c1c(NC(=O)CSc2nnc(C)c(=O)[nH]2)sc2c1CCC2 | 1.36
Cc1cc2cc(CNC(=O)c3ccc(S(=O)(=O)N4CCOCC4)cc3)ccc2[nH]1 | 0.133
CC1(C)Cc2c(sc3nc4n(c(=N)c23)CCCCC4)CO1 | 0.888
COC(=O)c1ccc(NC(=O)CSc2nnc(Cc3cccn3C)n2-c2ccc(F)cc2)cc1 | -0.00937
O=C(CSc1nnc2ccccn12)c1ccccc1 | -0.291

SMILES | B-score
CCSc1nc(C)nc2c1oc1ccccc12 | 10.5 (active)
O=C(CCN1C(=O)c2ccccc2C1=O)Nc1ccncc1 | 0.176
Fc1ccc2[nH]c3c(N4CCSCC4)ncnc3c2c1 | -5.42 (active)
Clc1ccc(C2CC(c3cccs3)n3ncnc3N2)cc1Cl (configuration not stated) | 2.58
COC(=O)Nc1c(C)n(C)n(-c2ccccc2)c1=O | -1.4
CC(=O)c1ccc(Oc2cc(C)nc(-n3nc(C)cc3C)n2)cc1 | 11.6 (active)
O=C(CSc1nc(-c2ccco2)cc(C(F)(F)F)n1)NCc1cccs1 | 0.0388
COc1ccc(CNC(=O)c2cc3c(=O)n4ccccc4nc3n(CC3CCCO3)c2=N)cc1 (configuration not stated) | -0.73
Cc1cc(C(=O)N2CCN(c3ccccn3)CC2)c(C)o1 | -0.0773
COCC(C)N=CC1=C(O)CC(C)(C)CC1=O (configuration not stated) | 0.0482
O=C1Nc2c(Br)cc(Br)cc2C1(O)N1CCOCC1 (configuration not stated) | 0.955
Cc1cc(C)c2c(n1)nn1c(N3CCOCC3)cc(C)nc21 | 1.9
COc1ccc(NC(=O)C2CCCN(S(=O)(=O)c3cccc4cccnc34)C2)cc1OC (configuration not stated) | 11.5 (active)
CCOC(=O)c1cc2n(c1N)-c1ccccc1C2=O | 1.46
CCOC(=O)C1CCN(C(=O)Nc2ccc(Cl)cc2)CC1 | -0.339
CCOC(=O)c1ccc(Nc2cc(C)nc3nc(C)nn23)cc1 | 0.18
C=CCSc1nc2c(c(=O)[nH]1)C(C(C)C)C(C#N)=C(N)O2 (configuration not stated) | 10.1 (active)
c1ccc(Nc2nc(-c3ccncc3)cs2)nc1 | -2.02
N#Cc1c(/N=C/N2CCCC2)oc(-c2ccccc2)c1-c1ccccc1 | 0.952
CC(=O)Nc1ccc(-c2nn3c(C)nnc3s2)cc1C | 0.141
Cc1cc(NC(=O)Nc2ccccc2)n(-c2ccccc2)n1 | -0.331
CN(C)Cc1c(C#N)c2ccccc2n1C | -1.12
Cc1cccc(NC(=O)CSC(N)=O)c1C | -0.0507
COc1ccc(-c2nc(CS(=O)CC(=O)NCc3ccccn3)c(C)o2)cc1 (configuration not stated) | -1.3
CCOCCc1c(O)nc(SCC(=O)NCc2ccco2)[nH]c1=O | 1.04

SMILES | B-score
COc1ccc(CCN2CNc3c(c(=O)n(C)c(=O)n3C)C2)cc1OC | -0.27
NS(=O)(=O)c1ccc(NS(=O)(=O)/C=C/c2ccccc2)cc1 | 0.545
CCOc1ccccc1N(CC(=O)Nc1ccccc1C(=O)OC)S(C)(=O)=O | 0.461
Nc1c(C(=O)NCc2ccccc2)nnn1Cc1cccc(Cl)c1 | 0.392
COCCn1nnnc1C(c1cc2ccc(OC)cc2[nH]c1=O)N1CCc2ccccc2C1 (configuration not stated) | -0.278
COCCOC(=O)C1=C(C)NC(=O)NC1c1ccc(Cl)cc1 (configuration not stated) | -0.276
O=C(Nc1nncs1)c1ccccc1NS(=O)(=O)c1cccs1 | -0.0134
Cc1cc(=O)oc(C)c1C(=O)Nc1cnc2ccccc2c1 | -0.206
CC(C)CNS(=O)(=O)c1ccc(OCC(=O)Nc2ccc3c(c2)OCO3)c(Cl)c1 | 0.525
O=C(Cn1cnc2c(nnn2-c2ccccc2)c1=O)N1CCC(Cc2ccccc2)CC1 | -0.43
O=C(NC1CCCCC1)C1CCCN(S(=O)(=O)c2cccs2)C1 (configuration not stated) | 0.0829
Cc1cc(C)c2nc(N3CCCC3)c(C#N)cc2c1 | 0.082
COc1ccc(/C(O)=C2/C(=O)C(=O)N(CCCN(C)C)C2c2ccccc2)cc1OC (configuration not stated) | -0.187
COc1ccc(CCN(C)CCN2C(=O)c3ccccc3C2=O)cc1OC | 0.821
CCCC(=O)C1=C(N(C)c2ccccc2)CC(C)(C)C(C(=O)OC)C1=O (configuration not stated) | 0.78
O=C(CSc1nc2ncccc2[nH]1)Nc1ccc2c(c1)OCCO2 | 0.287
CC1(C)CC(=O)c2cc(OCC(=O)NCC3CCCO3)ccc2O1 (configuration not stated) | -0.0202
CCOC(=O)c1c(NC(=O)CSc2nnc(CN3CCOCC3)n2C)sc2c1CCCC2 | 6.03 (active)
CC1C(c2ccccc2)=[N+]([O-])C2(CCCC2)N1O (configuration not stated) | 0.0193
CCc1c(O)nc(SCC(=O)N2CCCCC2)n(-c2ccccc2C)c1=O | 0.0102
Cc1ccccc1OCC(=O)Nc1ccc(N2CCN(C(=O)C(C)C)CC2)c(Cl)c1 | -0.399
c1ccc2c(NCC3CCCO3)nc(-c3ccncc3)nc2c1 (configuration not stated) | 6.75 (active)
O=C(CN1C2CCC1CC(NC(=O)C1CC1)C2)NCc1ccccc1 (configuration not stated) | 0.0586
O=C(C1CC1)N1CCN=C1SCc1ccc(Cl)cc1 | 0.0469
CCOC(=O)c1ccccc1NC(=O)CC1Nc2ccccc2NC1=O (configuration not stated) | -0.897

SMILES | B-score
COc1ccc(-c2nnco2)cc1OC | 9.98 (active)
Cc1ccc(C2CC(c3cccc(C)c3)n3nc(N)nc3N2)cc1 (configuration not stated) | 6.52 (active)
COc1ccc(-c2cc(C(F)(F)F)nc(SCCC(=O)NCc3ccco3)n2)cc1 | 0.0331
COc1ccc(S(=O)(=O)N2CCC(C(=O)N3CCOCC3)CC2)cc1OC | 1.55
CCCn1c(=O)c2[nH]c(C3CCCC3)nc2n(CCC)c1=O | 20 (active)
CCOc1ccc(-c2nnn(CC(=O)N3CCN(c4ccc(OC)cc4)CC3)n2)cc1OCC | 3.84 (active)
Cn1c(SCC(=O)Nc2cccc(O)c2)nnc1-c1ccc(S(=O)(=O)N2CCOCC2)cc1 | 0.0252
CCn1cc(C(=O)N2CC=C(c3ccccc3)CC2)c(=O)c2ccc(C)nc21 | 1.17
O=C(c1cnn2ccccc12)N1CCc2ccccc21 | -0.641
Cc1cc(C(=O)O)c(S(C)(=O)=O)s1 | 0.833
CCNc1nc(SCCOc2ccccc2)nc(N(C)C)n1 | 1.16
COc1ccc(-c2nnc(SCC(=O)NC3CCCCC3)o2)cc1OC | 5.11 (active)
COc1ccc(CC(=O)Nc2ccc(-c3nnc(-c4ccccc4)o3)cc2)cc1 | 0.0608
COc1ccc(CCNS(=O)(=O)c2ccc(F)cc2)cc1OC | 3.09
Oc1ccc(-c2csc(Nc3cccnc3)n2)cc1 | 6.13 (active)
CCSC1=C(C#N)C(=O)n2c1cc1c2CCCC1 | -0.914
O=C(NCc1ccccn1)c1cc2ccccc2oc1=O | 0.0147
N#CC1=C(N)OC2=C(C(=O)CCC2)C1C1CC=CCC1 (configuration not stated) | -0.19
CCOc1ccc(-c2nnc3ccc(SC)nn23)cc1 | -4.57 (active)
c1ccc(CCC2=NCCn3cccc32)cc1 | -0.434
COc1ncnc2c1N=C1CC(C)(C)CC(N)=C1S2 | 3.41 (active)
CC(=O)NC(C)c1nc2ccccc2n1Cc1ccccc1F (configuration not stated) | 0.517
